# Records with an inconclusive call do not appear. The source made the active and inactive calls. Unless noted, the call rests on the fitted dose curve.
# How the values were obtained:
# [1] = qHTS for Inhibitors of the Functional Ribonucleoprotein Complex (vRNP) of Lassa (LASV) Arenavirus: Viability assay - alamar blue signal for LASV Primary Screen (AID 1347083; calls by dose curve; tested in HEK293 reporter line; further: nearly all actives have a fitted effect of over 80% in size; further: potency means the concentration at half of the fitted maximal effect)
# [2] = qHTS for Inhibitors of the Functional Ribonucleoprotein Complex (vRNP) of Lymphocytic Choriomeningitis Arenaviruses (LCMV): Viability assay - alamar blue signal for LCMV Primary Screen (AID 1347085; calls by dose curve; tested in HEK293 reporter line; further: nearly all actives have a fitted effect of over 80% in size; further: potency means the concentration at half of the fitted maximal effect)
# [3] = Primary qHTS to identify inhibitors of SARS-CoV-2 cell entry (AID 1645846); conditions: activity change, negative = inhibition: at 57.1 µM (top of the series) unless noted; further: nearly all actives have a fitted effect of over 45% in size; further: potency means the concentration at half of the fitted maximal effect
# How it was run: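 Using luciferase-reporting pseudoviruses carrying Wuhan-Hu-1 spike, the screen tracks entry into stably ACE2-expressing cells over 48 hr. Activity is expressed relative to spike particles versus particles lacking any fusion protein.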
# [4] = VSVG counterscreen qHTS to identify inhibitors of SARS-CoV-2 cell entry (AID 1645847); further: potency means the concentration at half of the fitted maximal effect; nearly all actives have a fitted effect of over 65% in size
# How it was run: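 Entry of VSV-G pseudotyped particles into human ACE2-expressing HEK293 cells was measured by luciferase luminescence 48 h after infection, with compound added 1 h beforehand.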
# [5] = Confirmatory qHTS for VERO E6 Cytotoxicity Assay: Counterscreen for SARS-CoV-2 CPE Assay (AID 1508605); further: potency means the concentration at half of the fitted maximal effect; nearly all actives have a fitted effect of over 60% in size
# [6] = Confirmatory qHTS for activators (rescue) of SARS-CoV-2 Cytopathic Effect (CPE) (AID 1508606); further: 0% is about no effect; nearly all actives have a fitted effect of over 70% in size
# [7] = Primary qHTS for inhibitors of SARS-S pseudo-typed particle cell entry (AID 1479145); further: nearly all actives have a fitted effect of over 45% in size
# [8] = Primary qHTS for Huh7 cytotoxicity: counterscreen for inhibitors of MERS-S pseudotyped particle cell entry (AID 1479147); conditions: outcome: dose series up to 57.1 µM unless noted
# [9] = Primary qHTS for inhibitors of MERS-S pseudo-typed particle cell entry (AID 1479149); further: nearly all actives have a fitted effect of over 60% in size
# [10] = Primary qHTS for Vero E6 cytotoxicity: counterscreen for inhibitors of SARS-S pseudo-typed particle cell entry (AID 1479150); conditions: outcome: dose series up to 57.1 µM unless noted
# [11] = Cytotoxicity counterscreen for inhibitors of SARS-CoV-2 cell entry (AID 1645845); further: nearly all actives have a fitted effect of over 50% in size; further: potency means the concentration at half of the fitted maximal effect
# How it was run: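 Expi293F/hACE2 cells seeded overnight; cpd pin-transferred in DMSO, 1 h preincubation, + media, 48 h 37 C 5% CO2; ATPLite 1step luminescence; normalized to cells and no cells.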
# [12] = qHTS profiling of the MIPE4 collection as inhibitors of Plasmodium falciparum (3D7) proliferation (AID 743344; call rule not given here;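 further: scaled between DMSO vehicle wells and 0.29 µM artemisinin as full inhibition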); conditions: P. falciparum 3D7 in erythrocytes, SYBR Green DNA fluorescence, 72 h; at 28.5 µM (top of the series) unless noted
# How it was run: (§1)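 Erythrocytes infected with P. falciparum (0.3% parasitemia, 2.5% hematocrit) incubated with compounds 72 h at 37 C, 5% CO2. Lysis with saponin/Triton buffer containing SYBR Green I, overnight at room temperature in the dark; DNA fluorescence (485/535 nm) normalised to 0.29 uM artemisinin and DMSO.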
# [13] = qHTS profiling of the MIPE4 collection as inhibitors of Plasmodium falciparum (DD2) proliferation (AID 743345; call rule not given here); conditions: P. falciparum Dd2 in erythrocytes, SYBR Green DNA, 72 h; at 28.5 µM (top of the series) unless noted
# How it was run: as §1
# [14] = qHTS profiling of the MIPE4 collection as inhibitors of Plasmodium falciparum (DD2) proliferation (Rep 2) (AID 743346; call rule not given here); conditions: P. falciparum Dd2 in erythrocytes, SYBR Green DNA, 72 h; at 28.5 µM (top of the series) unless noted
# How it was run: as §1
# [15] = Inducers of the Endoplasmic Reticulum Stress Response (ERSR) in human glioma: Validation (AID 504836; active means well fitted curve in the direction sought with a large enough effect; further: 0% is about no effect)
# How it was run: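 Stably transfected U87-MG human glioma cells carrying a GRP78-based luminescent sensor were seeded at 1000 cells/well, pin-dosed with compounds and incubated 16 h. Luciferase reagent was then added, and end-point luminescence was read after 10 min at room temperature.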
# [16] = biological target: Nucleoprotein (Lymphocytic choriomeningitis virus (strain Armstrong)) (UniProt P09992); test: qHTS for Inhibitors of the Functional Ribonucleoprotein Complex (vRNP) of Lymphocytic Choriomeningitis Arenaviruses (LCMV): LCMV Primary Screen - GLuc reporter signal (AID 1347086); further: potency means the concentration at half of the fitted maximal effect; nearly all actives have a fitted effect of over 70% in size
# Nucleoprotein (Lymphocytic choriomeningitis virus (strain Armstrong)), sequence (P09992 whole entry, looked up): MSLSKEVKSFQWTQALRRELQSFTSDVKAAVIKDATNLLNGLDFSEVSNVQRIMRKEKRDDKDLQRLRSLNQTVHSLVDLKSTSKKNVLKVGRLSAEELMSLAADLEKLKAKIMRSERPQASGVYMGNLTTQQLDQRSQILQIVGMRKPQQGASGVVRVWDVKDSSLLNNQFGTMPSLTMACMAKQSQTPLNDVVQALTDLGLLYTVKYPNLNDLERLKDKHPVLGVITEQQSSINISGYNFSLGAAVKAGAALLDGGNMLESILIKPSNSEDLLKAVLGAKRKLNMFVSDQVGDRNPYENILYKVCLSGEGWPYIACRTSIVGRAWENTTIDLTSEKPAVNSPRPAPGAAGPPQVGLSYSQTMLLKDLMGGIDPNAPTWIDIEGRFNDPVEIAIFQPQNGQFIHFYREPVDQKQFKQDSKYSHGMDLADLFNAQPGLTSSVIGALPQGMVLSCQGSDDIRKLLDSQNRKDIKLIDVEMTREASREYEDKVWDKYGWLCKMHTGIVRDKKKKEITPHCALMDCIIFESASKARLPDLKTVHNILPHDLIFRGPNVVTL
compound,measurement,setting,value
N#Cc1c(NC(=O)c2cccc3ccccc23)sc2c1CCCC2,Potency,[1],0.769 µM (active)
same,Potency,[2],1.09 µM (active)
same,"activity change, negative = inhibition",[3],-63.8%
same,Potency,[4],0.764 µM (active)
c1cncc(CN2CCC(n3ncc4c(N5CCOCC5)nc(-c5ccc6[nH]ccc6c5)nc43)CC2)c1,Potency,[1],1.22 µM (active)
same,Potency,[2],2.43 µM (active)
same,Potency,[5],2.51 µM (active)
same,Potency,[6],inactive
CC[C@]1(O)C[C@H]2CN(CCC3=c4ccccc4=N[C]3[C@@](C(=O)OC)(c3cc4c(cc3OC)N(C)[C@H]3[C@@](O)(C(N)=O)[C@H](O)[C@]5(CC)C=CCN6CC[C@]43[C@@H]65)C2)C1,Potency,[1],0.0385 µM (active)
same,Potency,[2],0.0109 µM (active)
same,Potency,[7],inactive
same,outcome,[8],inactive
same,Potency,[9],inactive
same,outcome,[10],inactive
same,Potency,[11],inactive
same,Potency,[4],0.0304 µM (active)
CC[C@H](CC[C@@H](C)[C@H]1CC[C@H]2[C@@H]3CC=C4C[C@@H](O)CC[C@]4(C)[C@@H]3CC[C@]12C)C(C)C,"parasite growth, % of DMSO control",[12],94%
same,"parasite growth remaining, % of DMSO control (lower = more inhibition)",[13],101%
same,"parasite growth, % of control (lower = inhibition)",[14],179%
same,Potency,[1],8.63 µM (active)
same,Potency,[2],2.43 µM (active)
CC(C)NC[C@H](O)COc1cccc2ccccc12,outcome,[15],inactive
same,Potency,[1],inactive
same,Potency,[2],inactive
CN(C)c1ccc(C(=O)NCCCCCCC(=O)NO)cc1,Potency,[1],4.85 µM (active)
same,Potency,[2],1.53 µM (active)
same,Potency,[3],inactive
Cc1cc(C(=O)NOCCO)c(Nc2ccc(I)cc2F)n(C)c1=O,Potency,[1],6.85 µM (active)
same,Potency,[2],0.863 µM (active)
same,Potency,[11],inactive
same,"activity change, negative = inhibition",[3],-17.4%
CN(C)CCN1C(=O)c2cccc3cc(N)cc(c23)C1=O,Potency,[1],7.69 µM (active)
same,Potency,[2],6.85 µM (active)
same,Potency,[3],7.08 µM (active)
CNC1CCC(N(Cc2cccc(-c3ccncc3)c2)C(=O)c2sc3ccccc3c2Cl)CC1 (stereo not drawn),Potency,[1],30.6 µM (active)
same,Potency,[16],10.9 µM (active)
same,Potency,[11],31.6 µM (active)
Nc1nc(N)c2nc(-c3cccc(O)c3)c(-c3cccc(O)c3)nc2n1,Potency,[1],8.63 µM (active)
same,Potency,[11],inactive
same,"activity change, negative = inhibition",[3],-9.58%
Cc1c(NC(=O)OC[C@@H]2COCCN2)cn2ncnc(Nc3ccc4c(cnn4Cc4cccc(F)c4)c3)c12,Potency,[1],1.22 µM (active)
same,Potency,[5],11.2 µM (active)
same,Potency,[11],inactive

# Reference: PubChem BioAssay (NCATS)
